Reference: publication PMC7862700, “An all-to-all approach to the identification of sequence-specific readers for epigenetic DNA modifications on cytosine”

Columns and labels:
Test in all cases: DAPPL (digital affinity profiling via proximity ligation, sequencing); 10 mM Tris-HCl pH 7.5, 50 mM NaCl, 1 mM DTT, 4% glycerol, room temperature, 30 min; GST-TFs on glutathione beads, 16-mer random dsDNA library, 0.1% formaldehyde crosslink after washing; high values mean tight binding
Conditions in all cases: protein: recombinant; tags: N-terminal GST; dsDNA, one strand shown
ERF = molecular target: T1, ERF (Homo sapiens, UniProt P50548 1-548)
T1 sequence: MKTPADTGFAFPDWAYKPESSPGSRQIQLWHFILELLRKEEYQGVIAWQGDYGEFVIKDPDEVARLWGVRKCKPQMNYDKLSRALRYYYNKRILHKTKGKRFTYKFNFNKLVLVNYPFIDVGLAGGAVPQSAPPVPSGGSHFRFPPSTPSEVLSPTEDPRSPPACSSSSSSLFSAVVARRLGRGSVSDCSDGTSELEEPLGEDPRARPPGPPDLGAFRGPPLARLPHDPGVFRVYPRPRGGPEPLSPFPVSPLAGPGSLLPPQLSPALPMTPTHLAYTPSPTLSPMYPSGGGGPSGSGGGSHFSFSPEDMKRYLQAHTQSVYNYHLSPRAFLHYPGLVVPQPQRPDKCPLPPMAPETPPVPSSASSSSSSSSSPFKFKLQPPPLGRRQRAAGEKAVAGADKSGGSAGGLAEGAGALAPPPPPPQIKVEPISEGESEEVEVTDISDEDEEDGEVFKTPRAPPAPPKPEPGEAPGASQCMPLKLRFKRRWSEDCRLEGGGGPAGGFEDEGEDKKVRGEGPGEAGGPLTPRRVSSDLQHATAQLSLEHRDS
In short: (§1)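 Binding signal is defined as a hexamer's read frequency for one factor over its frequency for the tag-only sample. To obtain reads, GST-fused human transcription factors were expressed in yeast, captured on glutathione beads, barcoded with DNA and pooled with that sample. Pools met 200 nmole of a 16-mer random double-stranded DNA library in Tris/NaCl/DTT/glycerol buffer for 30 min at room temperature before washing, 0.1% formaldehyde crosslinking, proximity ligation (BsaI/T4 ligase, 1 h, 37 °C), PCR and Illumina NextSeq500 sequencing.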

ETV3L = molecular target: T2, ETV3L (Homo sapiens, UniProt Q6ZN32 1-361)
T2 sequence: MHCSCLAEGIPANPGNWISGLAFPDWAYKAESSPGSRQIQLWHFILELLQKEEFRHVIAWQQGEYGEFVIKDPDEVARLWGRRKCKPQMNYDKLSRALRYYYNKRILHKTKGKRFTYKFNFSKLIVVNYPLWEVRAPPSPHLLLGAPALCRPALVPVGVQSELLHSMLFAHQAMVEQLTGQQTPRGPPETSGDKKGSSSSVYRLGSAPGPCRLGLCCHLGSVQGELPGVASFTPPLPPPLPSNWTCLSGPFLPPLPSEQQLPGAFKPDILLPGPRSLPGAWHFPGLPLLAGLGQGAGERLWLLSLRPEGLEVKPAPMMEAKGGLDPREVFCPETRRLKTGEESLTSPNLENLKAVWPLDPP
In short: as §1

ETS2 = molecular target: T3, ETS2 (Homo sapiens, UniProt P15036 1-469)
T3 sequence: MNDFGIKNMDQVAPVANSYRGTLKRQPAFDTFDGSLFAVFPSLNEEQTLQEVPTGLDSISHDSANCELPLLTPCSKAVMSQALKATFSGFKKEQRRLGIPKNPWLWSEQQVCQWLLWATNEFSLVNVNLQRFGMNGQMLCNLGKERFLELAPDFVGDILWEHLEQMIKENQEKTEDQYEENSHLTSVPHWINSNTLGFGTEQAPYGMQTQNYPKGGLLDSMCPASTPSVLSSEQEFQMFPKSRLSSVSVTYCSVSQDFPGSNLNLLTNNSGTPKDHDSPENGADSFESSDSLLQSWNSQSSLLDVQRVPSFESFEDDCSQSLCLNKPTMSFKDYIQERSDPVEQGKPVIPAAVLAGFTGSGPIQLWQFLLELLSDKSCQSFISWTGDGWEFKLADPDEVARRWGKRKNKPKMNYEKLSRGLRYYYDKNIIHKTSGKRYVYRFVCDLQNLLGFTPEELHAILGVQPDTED
In short: as §1

SPDEF = molecular target: T4, SPDEF (Homo sapiens, UniProt O95238 1-335)
T4 sequence: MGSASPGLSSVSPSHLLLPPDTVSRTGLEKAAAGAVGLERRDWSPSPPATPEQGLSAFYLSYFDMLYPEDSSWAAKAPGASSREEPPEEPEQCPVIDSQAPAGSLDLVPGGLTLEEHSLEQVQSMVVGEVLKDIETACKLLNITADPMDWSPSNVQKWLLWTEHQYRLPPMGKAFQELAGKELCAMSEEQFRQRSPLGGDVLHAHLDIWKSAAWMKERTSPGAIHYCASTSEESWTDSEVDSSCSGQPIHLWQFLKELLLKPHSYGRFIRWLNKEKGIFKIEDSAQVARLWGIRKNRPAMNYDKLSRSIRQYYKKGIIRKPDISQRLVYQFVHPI
In short: as §1

ETV7 = molecular target: T5, ETV7 (Homo sapiens, UniProt Q9Y603 1-341)
T5 sequence: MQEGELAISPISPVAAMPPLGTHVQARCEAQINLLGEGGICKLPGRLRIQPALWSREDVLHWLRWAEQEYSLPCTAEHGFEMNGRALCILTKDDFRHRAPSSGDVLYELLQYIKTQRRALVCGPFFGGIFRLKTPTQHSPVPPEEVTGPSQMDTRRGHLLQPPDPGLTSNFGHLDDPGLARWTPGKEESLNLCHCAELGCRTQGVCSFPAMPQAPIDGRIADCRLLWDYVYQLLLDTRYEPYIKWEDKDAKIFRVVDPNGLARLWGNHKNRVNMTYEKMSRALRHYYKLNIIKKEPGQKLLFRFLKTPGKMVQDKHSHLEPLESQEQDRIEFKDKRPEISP
In short: as §1

ELF5 = molecular target: T6, ELF5 (Homo sapiens, UniProt Q9UKW6-2 1-255)
T6 sequence: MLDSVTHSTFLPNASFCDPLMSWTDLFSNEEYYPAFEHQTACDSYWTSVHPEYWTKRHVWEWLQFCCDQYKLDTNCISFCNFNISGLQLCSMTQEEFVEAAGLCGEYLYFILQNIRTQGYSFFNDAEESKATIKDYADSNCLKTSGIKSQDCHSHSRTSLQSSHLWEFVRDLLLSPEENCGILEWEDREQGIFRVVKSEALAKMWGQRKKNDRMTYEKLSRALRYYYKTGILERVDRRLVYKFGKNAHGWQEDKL
In short: as §1

ETV3 = molecular target: T7, ETV3 (Homo sapiens, UniProt P41162-2 1-143)
T7 sequence: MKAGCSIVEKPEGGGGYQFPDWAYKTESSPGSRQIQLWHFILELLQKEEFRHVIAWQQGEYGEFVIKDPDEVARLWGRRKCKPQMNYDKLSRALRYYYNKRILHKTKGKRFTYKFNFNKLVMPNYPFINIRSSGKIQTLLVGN
In short: as §1

ETV6 = ETV6 (Homo sapiens, UniProt P41212 1-452)
In short: as §1

Sequence of ETV6 (P41212 whole entry): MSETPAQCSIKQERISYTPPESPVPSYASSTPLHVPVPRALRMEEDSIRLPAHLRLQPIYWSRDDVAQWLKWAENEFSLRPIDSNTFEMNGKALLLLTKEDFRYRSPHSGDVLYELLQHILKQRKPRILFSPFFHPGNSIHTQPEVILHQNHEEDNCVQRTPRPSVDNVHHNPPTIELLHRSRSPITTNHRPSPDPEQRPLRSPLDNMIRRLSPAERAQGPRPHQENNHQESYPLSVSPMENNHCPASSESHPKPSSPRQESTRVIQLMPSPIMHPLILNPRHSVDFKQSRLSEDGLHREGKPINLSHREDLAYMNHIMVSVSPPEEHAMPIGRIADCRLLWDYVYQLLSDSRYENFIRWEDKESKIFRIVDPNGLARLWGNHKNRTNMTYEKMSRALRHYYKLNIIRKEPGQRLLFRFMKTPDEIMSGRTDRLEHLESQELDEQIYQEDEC

Row | Sequence | binding signal (ERF) | binding signal (ETV3L) | binding signal (ETS2) | binding signal (SPDEF) | binding signal (ETV7) | binding signal (ELF5) | binding signal (ETV3) | binding signal (ETV6)
1 | ACTATC | 1.21 fold enrichment (6-mer frequency, TF over GST control) | 1.15 fold enrichment (6-mer frequency, TF over GST control) | 1.19 fold enrichment (6-mer frequency, TF over GST control) | 1.18 fold enrichment (6-mer frequency, TF over GST control) | 1.19 fold enrichment (6-mer frequency, TF over GST control) | 1.13 fold enrichment (6-mer frequency, TF over GST control) | 1.13 fold enrichment (6-mer frequency, TF over GST control) | 1.1 fold enrichment (6-mer frequency, TF over GST control)
2 | GTACTT | 1.64 fold enrichment (6-mer frequency, TF over GST control) | 1.87 fold enrichment (6-mer frequency, TF over GST control) | 2.02 fold enrichment (6-mer frequency, TF over GST control) | 2.57 fold enrichment (6-mer frequency, TF over GST control) | 2.11 fold enrichment (6-mer frequency, TF over GST control) | 2.51 fold enrichment (6-mer frequency, TF over GST control) | 1.97 fold enrichment (6-mer frequency, TF over GST control) | 2.47 fold enrichment (6-mer frequency, TF over GST control)
3 | TTTCAC | 1.44 fold enrichment (6-mer frequency, TF over GST control) | 1.36 fold enrichment (6-mer frequency, TF over GST control) | 1.32 fold enrichment (6-mer frequency, TF over GST control) | 1.33 fold enrichment (6-mer frequency, TF over GST control) | 1.4 fold enrichment (6-mer frequency, TF over GST control) | 1.42 fold enrichment (6-mer frequency, TF over GST control) | 1.32 fold enrichment (6-mer frequency, TF over GST control) | 1.3 fold enrichment (6-mer frequency, TF over GST control)
4 | CCCGAA | 1.48 fold enrichment (6-mer frequency, TF over GST control) | 1.35 fold enrichment (6-mer frequency, TF over GST control) | 1.37 fold enrichment (6-mer frequency, TF over GST control) | 1.31 fold enrichment (6-mer frequency, TF over GST control) | 1.26 fold enrichment (6-mer frequency, TF over GST control) | 1.32 fold enrichment (6-mer frequency, TF over GST control) | 1.33 fold enrichment (6-mer frequency, TF over GST control) | 1.36 fold enrichment (6-mer frequency, TF over GST control)
5 | CCCAAT | 1.18 fold enrichment (6-mer frequency, TF over GST control) | 1.27 fold enrichment (6-mer frequency, TF over GST control) | 1.22 fold enrichment (6-mer frequency, TF over GST control) | 1.29 fold enrichment (6-mer frequency, TF over GST control) | 1.15 fold enrichment (6-mer frequency, TF over GST control) | 1.23 fold enrichment (6-mer frequency, TF over GST control) | 1.18 fold enrichment (6-mer frequency, TF over GST control) | 1.28 fold enrichment (6-mer frequency, TF over GST control)
6 | CTTCCG | 6.13 fold enrichment (6-mer frequency, TF over GST control) | 7.08 fold enrichment (6-mer frequency, TF over GST control) | 8.04 fold enrichment (6-mer frequency, TF over GST control) | 7.63 fold enrichment (6-mer frequency, TF over GST control) | 7.48 fold enrichment (6-mer frequency, TF over GST control) | 11.4 fold enrichment (6-mer frequency, TF over GST control) | 8.47 fold enrichment (6-mer frequency, TF over GST control) | 9.62 fold enrichment (6-mer frequency, TF over GST control)
7 | TTGCCT | 1.18 fold enrichment (6-mer frequency, TF over GST control) | 1.34 fold enrichment (6-mer frequency, TF over GST control) | 1.24 fold enrichment (6-mer frequency, TF over GST control) | 1.18 fold enrichment (6-mer frequency, TF over GST control) | 1.23 fold enrichment (6-mer frequency, TF over GST control) | 1.19 fold enrichment (6-mer frequency, TF over GST control) | 1.14 fold enrichment (6-mer frequency, TF over GST control) | 1.1 fold enrichment (6-mer frequency, TF over GST control)
8 | TAAGTA | 1.24 fold enrichment (6-mer frequency, TF over GST control) | 1.22 fold enrichment (6-mer frequency, TF over GST control) | 1.2 fold enrichment (6-mer frequency, TF over GST control) | 1.21 fold enrichment (6-mer frequency, TF over GST control) | 1.13 fold enrichment (6-mer frequency, TF over GST control) | 1.25 fold enrichment (6-mer frequency, TF over GST control) | 1.23 fold enrichment (6-mer frequency, TF over GST control) | 1.28 fold enrichment (6-mer frequency, TF over GST control)
